Source: PubChem BioAssay
Many of the other results were omitted from the sample, so hits are more common in it than they were.
Pf Dd2 inh = qHTS Primary assay for Inhibitors of Plasmodium falciparum Dd2 growth in vitro. 4.3% of 120,000 active. Potency, µM (doses to about 28.9 µM), most hits filed as inhibitors. AID 1347417, 2020. P. falciparum Dd2 growth, SYBR Green, 72 h; active means well fitted inhibition curve with a large enough effect; further: nearly all actives have a fitted effect of over 65% in size
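Infected erythrocytes (Dd2, 0.3% parasitemia, 2.5% hematocrit final) are added to compound in RPMI-1640/Albumax II medium, grown 72 h at 37C in low oxygen, then lysed with saponin/Triton-X containing SYBR Green and read by fluorescence.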
Numbers stand for hits; [ ] = another dose, or the depositor's remark.

For CC(=O)N1CCC(c2ncc(C)n2Cc2ccccc2)C1 (stereo not drawn) the results were Pf Dd2 inh inactive.
For Cn1nc(C(=O)N2CCCCCCNC(=O)[C@@H]3CCCC[C@@H]32)c2ccccc21 the results were Pf Dd2 inh 2.2µM.
`O=C(Nc1cccc2ccccc12)O[C@@H]1CO[C@H]2[C@@H]1OC[C@@H]2Nc1nccc(-c2cccc(F)c2)n1` gave Pf Dd2 inh inactive.
Screening O=C1CCCN1CCCN1C(=O)[C@@H]2C[C@@H](O)CN2C2(CN(Cc3cccs3)C2)C1=O returned Pf Dd2 inh inactive.
For CCOc1cc(C2c3c(oc4ccccc4c3=O)C(=O)N2c2ccccn2)ccc1O (stereo not drawn) the results were Pf Dd2 inh inactive.
Cn1c(=O)c2cc(C(=O)NCCCN3CCN(c4ccc(F)cc4)CC3)sc2c2ccccc21 was read as Pf Dd2 inh inactive.
Cc1ccc(C(=O)N2CCC(c3nnc(Cn4cncn4)n3C)CC2)cc1F was read as Pf Dd2 inh inactive.
Screening NC(=O)c1cc[nH]c1C1CCCN(C(=O)COc2ccc(F)cc2)C1 (stereo not drawn) returned Pf Dd2 inh inactive.
Screening COc1ccccc1C(=O)N1CCCc2nc(C)nc(-c3ccc(O)cc3)c2C1 returned Pf Dd2 inh inactive.
For Cc1nn(Cc2ccccc2)c(C)c1[C@@H]1C=C[C@@H](NS(=O)(=O)c2cccs2)C1 the results were Pf Dd2 inh 13µM.
`COc1ccc2[nH]c(=O)c(CCC(=O)N(C)CCc3ccccc3)cc2c1` gave Pf Dd2 inh inactive.
For O=C(NC1CC1)[C@@H]1C[C@H](Oc2cccnc2)CN1C(=O)CCC1CCCC1 the results were Pf Dd2 inh inactive.
Screening O=C1CC(c2ccccc2)N(C(=O)CNS(=O)(=O)c2ccccc2)CCCCCN1 (stereo not drawn) returned Pf Dd2 inh inactive.
`O=C(CC1CCOCC1)NCc1ccc(F)cc1F` gave Pf Dd2 inh inactive.
For O=C(c1ccc2cc[nH]c2c1)N1CCN(C(=O)c2nnn3c2COC(c2ccc(Cl)cc2)C3)CC1 (stereo not drawn) the results were Pf Dd2 inh inactive.
Screening Cn1ccnc1C(=O)N1CCC(Oc2cccc(F)c2)C1 (stereo not drawn) returned Pf Dd2 inh 7.94µM.
For Cc1ccc([S+](=O)([O-])c2nnn3c2nc(N2CCC(F)CC2)c2ccccc23)cc1 the results were Pf Dd2 inh inactive.
`Cc1cc(NC(=O)CN2C(=O)c3cccnc3Sc3ccccc32)ccc1Br` gave Pf Dd2 inh 11.2µM.
Screening COc1ccc(-n2c(=O)c3c(n2Cc2ccccc2)CN(C(=O)CNC(C)=O)CC3)cc1 returned Pf Dd2 inh inactive.
Screening CCN(CC)CCCNC(=O)c1nn(-c2ccc(OC)c(Cl)c2)c(=O)c2c1c1ccccc1n2C returned Pf Dd2 inh 1µM.
For COC(=O)[C@H](NC(=O)C1=C[C@@H](NC(=O)Nc2cccc(F)c2)[C@@H](O)[C@H](O)C1)C(C)C the results were Pf Dd2 inh inactive.
Screening CCn1ncc(CN2CC[C@@H]3CN(S(C)(=O)=O)[C@@H]3C2)c1C returned Pf Dd2 inh inactive.
O=C(NC1CC1)c1ccc(Cn2c(SCc3ccccc3F)nc3cccnc32)cc1 was read as Pf Dd2 inh inactive.
Screening O=C1NCCCCCN(C(=O)CC2CCCCC2)[C@@H]2C[C@@H](C(=O)N3CCc4ccccc4C3)C[C@H]12 returned Pf Dd2 inh 7.08µM.
O=C(C1CCCCC1)N1CCc2nn(Cc3ccccc3)c(=O)n2CC1 was read as Pf Dd2 inh inactive.
`CCN(C(=O)c1nn(-c2ccc(OC)c(Cl)c2)c(=O)c2c1c1ccccc1n2C)c1cc(OC)ccc1OC` gave Pf Dd2 inh 7.9µM.
CCCCN1C(=O)c2[nH]nc(-c3ccccc3O)c2C1c1cc(Br)c(O)c(OC)c1 (stereo not drawn) was read as Pf Dd2 inh inactive.
Screening CN(C)c1ccc(CN2CCC3(COc4ccccc4C(=O)N3)C2)cc1 (stereo not drawn) returned Pf Dd2 inh inactive.
CN(C)c1ccc(CN2CC[C@H](c3nnc(-c4ccco4)o3)C2)cc1 was read as Pf Dd2 inh inactive.
COc1ccc(C(=O)N[C@@H]2CCC[C@@H]2C(=O)NCc2ccc(C(C)C)cc2)cn1 was read as Pf Dd2 inh inactive.
For CCOc1ccccc1CN1CCC2(CC1)CC(Cc1nc(COC)no1)CCO2 (stereo not drawn) the results were Pf Dd2 inh inactive.
Screening CC(C)CCN1CCOc2cc(C(=O)Nc3cccnc3)ccc2C1 returned Pf Dd2 inh inactive.
Screening COc1cccc(CCC(=O)N2CCC(c3noc(-c4cnccn4)n3)C2)c1 (stereo not drawn) returned Pf Dd2 inh inactive[5.79 µM].
Screening O=C(CCc1ccnc(N2CCCC2)c1)NCc1cccc(Cl)c1 returned Pf Dd2 inh 4.5µM.
Screening CC(=O)c1ccc(NC(=O)c2ccc3c(c2)N(Cc2cccc(Cl)c2)C(=O)c2ccccc2S3=O)cc1 (stereo not drawn) returned Pf Dd2 inh 11.2µM.
`CCCOC(=O)c1cccc(Nc2nc(C(=O)OCC)nc3ccccc23)c1` gave Pf Dd2 inh 5.6µM.
Screening Cc1ccc(S(=O)(=O)c2nnn3c2nc(NCc2ccccc2)c2sccc23)cc1 returned Pf Dd2 inh inactive.
`CCOCc1nc(C2CCCN2S(=O)(=O)c2cccs2)no1` (stereo not drawn) gave Pf Dd2 inh inactive.
`COCC1CN(C(=O)NC2CCCCC2)CC12CCNCC2` (stereo not drawn) gave Pf Dd2 inh inactive.
For CCC1Oc2ccc(NC(=O)C3CCCC3)cc2CN(Cc2ccccc2Cl)C1=O (stereo not drawn) the results were Pf Dd2 inh inactive.
Screening CCS(=O)(=O)N1CCC(Cc2nncn2C)C1 (stereo not drawn) returned Pf Dd2 inh inactive.
Screening Cc1[nH]cnc1CN1CCCC(c2[nH]ncc2Cc2ccccc2)C1 (stereo not drawn) returned Pf Dd2 inh inactive.
`C[S+](=O)([O-])N1Cc2ccccc2OC2(CCN(C(=O)c3cccc4[nH]ccc34)CC2)C1` gave Pf Dd2 inh inactive.
For COc1ccccc1-n1nc(CC(N)=O)nc1Cn1cnc2ccccc21 the results were Pf Dd2 inh inactive.
CC(C)C(=O)N1Cc2ccccc2CC2(CCCCN2Cc2ccncc2)C1 (stereo not drawn) was read as Pf Dd2 inh 8.91µM.
Screening CC(=O)Nc1ccc(Nc2nc3c(S(=O)(=O)c4cc(C)ccc4C)nnn3c3ccsc23)cc1 returned Pf Dd2 inh inactive.
For Cc1csc(NC(=O)[C@@H]2CCC[C@@H](N(C)C)CN(C)C(=O)C2)n1 the results were Pf Dd2 inh inactive.
`O=C(NC1CCCN(c2cc(-c3ccccc3)[nH]n2)C1)c1ccc2[nH]ccc2c1` (stereo not drawn) gave Pf Dd2 inh inactive.
For O=S(=O)(Nc1nc2n(n1)C(c1ccc(F)cc1)C=C(c1ccccc1)N2)c1ccccc1 (stereo not drawn) the results were Pf Dd2 inh inactive.
Screening CN(C)C(=O)C1CN(C(=O)C2CCCCC2)CC12CCOCC2 (stereo not drawn) returned Pf Dd2 inh inactive.
Screening COCCN1CC2(CCCN(Cc3ccc4cccc(F)c4n3)C2)CCC1=O (stereo not drawn) returned Pf Dd2 inh inactive.
For COc1ccc(C(=O)NCc2nnc3ccc(-c4ccc(C)c(C)c4)nn23)cc1 the results were Pf Dd2 inh inactive.
Screening CSc1cccc(NC(=O)Nc2cccc(-c3ccc(N4CCCC4)nn3)c2)c1 returned Pf Dd2 inh inactive.
`CC[C@H]1CN(C(=O)Nc2ccccc2)CC[C@H]1CC(=O)NCc1ccc(F)cc1` gave Pf Dd2 inh inactive.
CC(=O)N1CCC2(CC1)CN(C(=O)NC(C)C)Cc1ccccc1O2 was read as Pf Dd2 inh inactive.
`CCCOc1cccc(C2c3c(oc4ccc(F)cc4c3=O)C(=O)N2CCCN2CCOCC2)c1` (stereo not drawn) gave Pf Dd2 inh 6.31µM.
COc1ccc(-c2cc3nc(C)c(CCC(=O)N4CCN(c5cccc(Cl)c5)CC4)c(C)n3n2)c(OC)c1 was read as Pf Dd2 inh 10µM.
Cc1cccc(C2CC(=O)Nc3cc4c(cc32)OCO4)c1 (stereo not drawn) was read as Pf Dd2 inh inactive.
`Cc1csc(NC(=O)c2nc3c(o2)CCN(Cc2cccc(F)c2)CC3)n1` gave Pf Dd2 inh inactive.
